Pf apPOL block: Pf-apPOL DNA polymerase inhibition | Recombinant Pf-apPOL, molecular beacon fluorescence, 1.5 h | inhibition, % at 10 µM | 0.25% of 210,000 active | AID 1794808
mHTT CaM bind: mHTT-calmodulin interaction abrogation; 3.6% of 190,000 active; inhibition, % at 15 µM; AlphaScreen His-mHTT/GST-CaM binding, luminescence; P42858;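 also: 0% = both proteins with DMSO and 100% = one protein alone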
The depositor's hits bear a star; · = not tested or not shown. Most compounds without a hit are left out; they make up all but 3.5% or so of the library. Rule as the data show it: active = inhibition above about 50%; inactive = the rest.

SMILES | Pf apPOL block | mHTT CaM bind
COc1nn(C)cc1C(=O)N1CCC(c2nnc(C3CC3)o2)CC1 | -2.3 | -12.7
Cc1ccccc1-n1nc2c(c1NC(=O)c1ccccc1[N+](=O)[O-])CS(=O)(=O)C2 | -2.0 | 2.0
COc1ccc(C2CCCN2C(=O)Nc2ccc(F)c(Cl)c2)cc1 (stereo not drawn) | -2.8 | -6.4
Cc1noc(C)c1S(=O)(=O)N1CCC(C(C)C(=O)NCc2ccccc2Cl)CC1 (stereo not drawn) | -1.3 | 0.4
COc1ccc(C2=NC3(CCN(C(C)C)CC3)NC(c3ccccc3O)C2)cc1 (stereo not drawn) | -5.1 | 6.9
CCN1CCN(C(=O)c2cnn3c(-c4ccc(C)c(C)c4)ccnc23)CC1 | 4.4 | -0.3
COc1ccc(-c2nc3cccnc3n2C2CCN(C(=O)c3cccs3)C2)cc1 (stereo not drawn) | -0.7 | 37.8
Cc1ccc(NC(=O)CN(C)S(=O)(=O)c2ccc3[nH]c4c(c3c2)CCCC4)nc1 | -2.3 | 43.1
CCOc1ccc(C(=O)NC2CC(O)C(CO)C2)cc1 (stereo not drawn) | -7.5 | -1.6
Cc1ccc(CNS(=O)(=O)c2ccc3[nH]c4c(c3c2)CCCC4)o1 | -3.8 | 50.2*
Cc1cc(C2(c3ccc(O)c(C)c3)C(=O)N(C)c3ccc(Br)cc32)ccc1O | -5.8 | 87.2*
ClC1=C(CN2CCSCC2)CSc2ccc(Cl)cc21 | -4.7 | ·
CSc1ccc(C2C(C#N)=C(N)Oc3cc(N(C)C)ccc32)cc1 (stereo not drawn) | -4.0 | 42.1
Cc1cc(NC(=O)N2CCn3cccc3C2C(C)C)ccc1Br (stereo not drawn) | 0.7 | 99.5*
Cc1ccccc1/C=C1\C(=O)Nc2ccc(Cl)cc21 | -4.6 | 85.0*
O=C(Nc1nc(-c2ccccn2)cs1)c1ccc(N2C(=O)CCC2=O)cc1 | -5.8 | 100.0*
CCN1c2cc(C)ccc2-n2cccc2C12CCN(C(=O)Nc1ccc(C)cc1)CC2 | -5.5 | 44.3
Cc1ccccc1N1CCN(Cc2cc3c(cc2[N+](=O)[O-])OCO3)CC1 | 3.0 | 18.6
CCOc1ccc(-c2cccc(NC(=O)NC(C)(C)C)c2)nn1 | -0.6 | -4.3
COc1ccccc1CN1CCCC1c1cc(C)no1 (stereo not drawn) | -0.1 | 28.3
Cc1ccc(N2COc3ccc(Br)cc3C2)cc1 | 1.4 | 73.0*
CC(C)(C)C(=O)N1CCCC1c1nc2cc(-c3ccccc3)ccc2o1 (stereo not drawn) | 1.3 | 14.7
Cc1cccc2nc(CSc3ncc(C#N)c(N)n3)cc(=O)n12 | 4.6 | 10.0
COc1cccc(Nc2ncc3c(n2)CCN(Cc2ccc(OC(C)C)cc2)C3)c1 | -1.4 | 50.9*
Cc1ccc(CNC(=O)c2nc(-c3ccncc3)cs2)cc1 | -6.4 | 14.3
SMILES | Pf apPOL block | mHTT CaM bind
CCOc1ccc(S(=O)(=O)N(CC(=O)N2CCOCC2)c2ccc(C)cc2)cc1 | -4.0 | 3.7
Cc1[nH]n2c(=O)cc(Cc3ccccc3)nc2c1-c1ccc(Cl)cc1 | -3.3 | 62.5*
COc1ccc(/C=c2\sc3nnc(-c4ccc(C)cc4)n3c2=O)cc1 | -4.6 | 5.0
CC(C)c1cc(=O)n(CC(=O)Nc2cccc3nsnc23)cn1 | -4.9 | -4.3
COc1cccc(C2Oc3c(OC)cccc3C3CC(c4ccc(C)o4)=NN32)c1 (stereo not drawn) | -15.5 | 57.0*
Cc1ccc2nc(NC(=O)C3CCCCC3)sc2c1 | -1.8 | 0.0
CS(=O)(=O)N1CCN(c2ccc([N+](=O)[O-])c(NCc3ccccc3)c2)CC1 | -6.7 | 7.6
Cn1c(N2CCC(C(=O)N3CCN(Cc4ccccc4)CC3)CC2)cc(=O)n(C)c1=O | 1.2 | 38.5
CC(C)(C)c1ccc(OCNC(=O)c2ncn[nH]2)cc1 | -1.5 | 73.0*
COC(=O)c1cc(Nc2cccc(SC)c2)c2ccccc2n1 | -2.2 | 1.8
COc1ccc(Nc2cc(-c3ccccc3)nc3ncnn23)c(OC)c1 | -15.8 | ·
Cc1ccc(CCNC(=O)CN(C)S(=O)(=O)c2ccc3[nH]c4c(c3c2)CCCC4)cc1 | -2.6 | 59.2*
Cc1ccc(/C=C2\SC(N3CC(C)OC(C)C3)=NC2=O)o1 (stereo not drawn) | -1.0 | 3.0
O=C(CNc1ccccc1-c1nc2ccccc2[nH]c1=O)N1CCCC1 | -7.0 | 5.0
COc1ccc(N2CC(c3nnc(NC(=O)c4ccccc4)o3)CC2=O)cc1 (stereo not drawn) | 0.9 | 19.1
CCCCOc1ccc(-c2csc(N)n2)cc1[N+](=O)[O-] | 3.3 | 22.3
N#CC1=C(N)Oc2cc(O)ccc2C1c1ccc(Cl)c(Cl)c1 (stereo not drawn) | -5.9 | 100.1*
COc1ccc(NC(=O)COc2cccc(Cl)c2)c([N+](=O)[O-])c1 | -3.8 | 3.8
CC(=O)NC(c1ccc(C(C)C)cc1)c1cc(Cl)c2cccnc2c1O (stereo not drawn) | 11.9 | 100.0*
O=C(Nc1ccc(N2CCCN(C(=O)C3CC3)CC2)nc1)c1ccccc1Cl | -5.5 | -3.0
COc1cc(NCc2cc(I)c(O)c(OC)c2)cc(OC)c1 | -3.3 | 88.8*
Cn1nc(C(=O)N2CCc3[nH]nc(-c4ccccc4)c3C2)c2ccccc21 | -6.2 | 87.4*
Cc1cc(S(=O)(=O)N=C2C=CC(=O)c3ccccc32)ccc1Cl | -5.0 | 90.0*
O=C(C[C@H]1C(=O)N(c2ccccc2)C[C@@H]1Cc1ccccc1)Nc1ccc(Br)cc1 | 1.5 | 2.4
O=C(Cc1c[nH]c2ccccc12)N(Cc1cccs1)C1(C(=O)NC2CCCCC2)CCCCC1 | 0.0 | 1.0
SMILES | Pf apPOL block | mHTT CaM bind
O=C(CSc1ncnc2sc3c(c12)CCCC3)N1CCOCC1 | 2.3 | 0.0
O=C(Nc1cccc(O)c1)N1CCCCC1 | -8.8 | -5.5
COc1cc(-c2cc(OC)c3c(C)oc(C)c3c(=O)c2)ccc1O | -3.1 | 35.0
CCCCC[C@@H](C)N1C[C@H](COCc2ccccc2)Oc2cc(N3CC[C@@H](N(C)C)C3)ccc2S1(=O)=O | -11.0 | -4.0
CCC(=O)NCc1csc(C2CCCN(C(=O)CC(C)(C)C)C2)n1 (stereo not drawn) | -3.4 | 3.5
Cc1ccnc(N2CCC(C(=O)Nc3ccc(Br)c(C)c3)CC2)n1 | 0.8 | -18.3
O=C(NC1CC(O)C(CO)C1)c1ccc2c(c1)OCO2 (stereo not drawn) | -3.3 | -2.5
COc1cc(/C=C(\C#N)c2nc3ncc(Br)cc3[nH]2)ccc1O | -7.3 | 55.0*
C1=CCC(CN2CCN(Cc3ccccc3)CC2)CC1 (stereo not drawn) | -1.3 | -0.3
C=CCNC(=O)c1nnc(N2CCCC2)c2ccccc12 | -24.0 | 8.5
CCC(C(=O)N1CCc2c(c(-c3nnc(-c4ccccc4F)o3)nn2C)C1)c1ccccc1 (stereo not drawn) | -2.8 | 52.8*
CN1CC(=Cc2cccc3ccccc23)C(=O)C(=Cc2cccc3ccccc23)C1 | 34.0 | ·
Cc1nc(C)c(Cc2ccc(Cl)cc2)c(N2CCN(C(=O)C3CCOC3)CC2)n1 (stereo not drawn) | -1.9 | 63.8*
CCOc1ccc(C=C2C(=O)c3ccccc3C2=O)cc1OC | -4.2 | 11.0
O=C(NCc1ccco1)N1CCC2(CC1)Nc1cc(F)ccc1-n1cccc12 | 2.8 | 47.1
Cc1ncsc1CN1CCC(c2nc(-c3ccccc3)no2)C1 (stereo not drawn) | 0.2 | 18.2
Cc1cc2ncn(C(=O)Cc3ccc(F)cc3)c2cc1C | -9.5 | 6.2

Compound activity deposited in PubChem BioAssay by University of Kansas High Throughput Screening Laboratory.
